Pf growth 48h: inhibits P. falciparum growth in the first generation, 48 h; P. falciparum luciferase growth in erythrocytes, 48 h; 310,000 tested, 5.9% active; Potency, µM (titrated, usually from 28.7 µM), without a hit: top-dose activity change, negative = inhibition, actives largely listed as inhibitors; AID 504832; note: potency is the fitted concentration of half-maximal effect
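First compound was added to culture medium, then infected red cells at 0.1% parasitemia and 2% hematocrit (final). After incubation at 37 C under 5% CO2, luciferase detection reagent was dispensed and light output recorded.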
Sm TGR block: S. mansoni TGR enzyme inhibition | Q962Y6 | purified TGR, DTNB reduction, TNB absorbance 405 nm | Potency, µM (highest dose often 114 µM), for the others: at the highest dose activity change, negative = inhibition, most hits filed as inhibitors | 360,000 tested, 3% active; note: potency is the fitted concentration of half-maximal effect; nearly all actives have a fitted effect of over 60% in size
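Kinetic colorimetric format: TGR-catalysed, NADPH-driven DTNB reduction monitored via TNB absorbance. Enzyme dispensed at 20 nM; compound exposure 15 min at room temperature before reaction start.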
Pf growth 96h: inhibits malaria parasite growth, 96 h; P. falciparum luciferase reporter growth, 96 h; Potency, µM (highest dose often 28.7 µM), inactives show at the top dose activity change, negative = inhibition, actives largely listed as inhibitors; 320,000 tested, 6.9% active; note: potency is the fitted concentration of half-maximal effect
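P. falciparum expressing integrated firefly luciferase grown in erythrocytes (2% hematocrit, 0.05% parasitemia final) with compounds for 96 hours at 37 C, 5% CO2. Growth inhibition read as loss of luminescence after adding luciferase detection reagent.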
FBPA Giardia inh: Giardia lamblia aldolase inhibition | AID 2451 | purified Giardia FBPA | 290,000 tested, 0.71% active | Potency, µM (series often up to 59.6 µM), inactives show at the highest dose activity, negative = inhibition, hits mostly inhibitors; note: potency is the fitted concentration of half-maximal effect; nearly all actives have a fitted effect of over 55% in size
Target sequence (A8B2U2 whole entry, looked up): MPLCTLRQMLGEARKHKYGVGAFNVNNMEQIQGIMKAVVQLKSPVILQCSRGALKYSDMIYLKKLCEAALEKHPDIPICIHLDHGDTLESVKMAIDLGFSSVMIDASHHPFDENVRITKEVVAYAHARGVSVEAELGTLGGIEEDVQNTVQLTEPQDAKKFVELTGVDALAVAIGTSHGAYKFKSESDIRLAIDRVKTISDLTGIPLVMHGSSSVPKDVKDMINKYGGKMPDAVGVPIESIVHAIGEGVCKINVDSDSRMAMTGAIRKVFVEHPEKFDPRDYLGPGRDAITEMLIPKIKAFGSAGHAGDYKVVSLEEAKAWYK
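Giardia FBPA (40 nM reagent) was preincubated 10 min at RT with compound (up to 57.5 uM final), then substrate plus GAPDH/TPI/NAD/arsenate coupling system with diaphorase/resazurin was added; resorufin fluorescence (525/598 nm) was read after 20 min.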
HCMV antiviral: blocks human cytomegalovirus replication. HFF cells, HCMV-luciferase reporter, 72 h; stronger effect = lower value. activity change, negative = inhibition, % at 57.5 µM. 410,000 tested, 4.5% active. AID 1259415; in the data active = activity change below about -60%; inconclusive = no clear call, values can overlap the other calls; inactive = above about -39%
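Inhibition of viral replication was scored as loss of reporter luminescence in HFFs infected with HCMV-luciferase (MOI 1 PFU/cell) for 72 h; compounds tested at 2 doses, normalized to buffer and Salinomycin controls.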
* = called active by the depositor; ? = inconclusive; . = not tested or not shown; ! = not confirmed by another sample; [ ] = dose if it differs, or a comment. Most compounds without a hit are left out; they make up all but 14% or so of the library. Unless noted, calls come from the whole dose curve; as a rule, active = well fitted curve in the direction sought with a large enough effect; inconclusive = small, poorly fitted or top-dose-only effect, or another doubt; inactive = no such curve, though single readings can be large; an effect the other way counts as inactive or inconclusive. % is set by controls: 0 for no effect and ±100 for the full control effect.

SMILES	Pf growth 48h	Sm TGR block	Pf growth 96h	FBPA Giardia inh	HCMV antiviral
Cc1ccc(-c2nnc(Nc3ccc(Cl)cc3)c3ccccc23)cc1S(=O)(=O)NCC1CCCO1 (stereo unspecified)	.	-0.7%	.	.	-34.1
COC(=O)C1=C(c2cccc(OCc3ccccc3)c2)C[C@@H]2CC[C@H]1N2C(=O)NCc1cccc(C(F)(F)F)c1	13.1µM*	10.9%	?	.	-17.7
CN(C)CC1CCC/C(=C\c2ccc(OC(=O)c3ccc(Cl)cc3)cc2)C1=O (stereo unspecified)	.	.	.	.	-96.9*
Cc1ccc(SCCNC(=O)/C=C/c2cccc([N+](=O)[O-])c2)cc1	20.6%	4.7%	30.3%	-4.7%	-21.7
C/C(=N\NC(=S)Nc1c(C)cccc1C)c1ccc(O)cc1	-23.7%	-1.9%	0.0%	-8.0%	-11.4
Cc1ccc2c(c1)C1CN(C)CCC1N2S(=O)(=O)c1cccc(C(F)(F)F)c1 (stereo unspecified)	?	-2.1%	?	.	?
COc1cccc(/C=N/NC(=O)c2cc3c(OC)cccc3[nH]2)c1OC	16.0%	3.9%	4.0%	-2.9%	-32.9
COCCn1c(-c2ccc(OC)cc2)c(-c2ccc(OC)cc2)oc1=O	8.28µM*	-3.8%	13.1µM*	4.7%	?
CCCC[C@H](CN(N=O)[C@@H](Cc1ccccc1)CN(C)N=O)N(CCc1ccccc1)N=O	?	0.0%	?	-8.6%	-22.6
c1ccc(Nc2scc(-c3ccccc3)[n+]2Cc2ccco2)cc1	128.5%	39.8µM*	-68.5%	-15.5%	20.1
Cc1nc(N=Nc2cc(S(=O)(=O)O)c3cc([N+](=O)[O-])cc(S(=O)(=O)O)c3c2)c(COP(=O)(O)O)c(C=O)c1O	.	.	.	17.7%	.
CC1=C(C)[N+](=O)C2(O)CCCCC2(C)N1[O-] (stereo unspecified)	49.5%	18.7%	69.5%	.	38.8
CCCCN(C(C)=O)c1ccc(S(=O)(=O)NC2=NCCCCC2)cc1NC(C)=O	.	.	.	.	37.4
Cc1nc(N=Nc2cc([N+](=O)[O-])ccc2Cl)c(COP(=O)(O)O)c(C=O)c1O	.	.	.	22.3µM*	.
Cc1ccc(C2OCC(C)([N+](=O)[O-])CO2)cc1 (stereo unspecified)	.	.	.	.	-2.4
Cc1ccc(C)c(NC(=O)CCC(=O)N2CCOc3ccccc32)c1	-0.3%	0.0%	2.3%	-0.8%	-1.5
Cc1ccc(S(=O)(=O)N(C)C)cc1NC(=O)CN1C(=O)NC2(CCCCCC2)C1=O	-10.0%	-8.4%	?	11.9%	2.3
Cc1cc(=O)oc2c1c(C)nn2-c1ccc(Br)cc1	-27.9%	-6.7%	2.94µM*	1.5%	-15.5
CC1CC(C)CN(CCCNS(=O)(=O)c2ccc3c(c2)oc(=O)n3C)C1 (stereo unspecified)	-1.8%	3.7%	10.4µM*	.	2.4
COc1ccc2nc3cccc(OC)c3nc2c1	?	20µM*	?	1.41µM*	15.9
CN(C(=O)c1ccccc1C(=O)OCC(=O)c1ccc(Br)cc1)c1ccccc1	?	-13.4%	11.7µM*	.	-19.4
CN(C)C(=O)Oc1noc2cc(Cl)ccc12	?	9.3%	3.29µM*	0.6%	-27.1
CC(C)NS(=O)(=O)c1ccc2c(c1)oc(=O)n2C	18.2%	89.1µM*	32.4%	-2.0%	-17.8
C/C(=N\NC(=O)c1ccco1)c1cc2ccccc2o1	80.4%	-8.8%	-25.5%	1.6%	58.6
CCN(CC)c1ccc(/C=C(/C#N)c2nc3ccccc3[nH]2)c(OC(C)C)c1	?	7.7%	?	-13.4%	-35.4
SMILES	Pf growth 48h	Sm TGR block	Pf growth 96h	FBPA Giardia inh	HCMV antiviral
c1coc(-c2nc(-c3ccco3)c(-c3ccco3)nc2-c2ccco2)c1	-20.0%	0.708µM*	103.5%	?	-7.2
O=C(C1CCCN(Cc2ccccc2F)C1)N1CCc2ccccc2C1 (stereo unspecified)	19.6%	-15.3%	1.3%	4.8%	-15.0
O=C(C1CCCCC1)N1CCC(c2nc3ccccc3[nH]2)CC1	-25.4%	21.9%	9.28µM*	0.2%	-7.3
CC(C)(C)SCCNC(=O)/C=C/c1ccccc1	?	11.9%	10.4µM*	0.3%	88.5
Nc1nc(-c2ccco2)cs1	13.4%	?	?	?	-9.0
COc1ccc(-n2c(=S)[nH]c3c(sc(=S)n3-c3ccccc3)c2=O)c(OC)c1	9.6%	1.6%	-24.4%	-6.6%	-3.1
Cc1ccc(OC[C@H](O)[C@H](C)NC(C)C)c2c1CCC2	9.28µM*	-19.1%	?	-4.7%	13.7
CC(=O)Nc1ccc(Nc2cc(C)nc3c(-c4ccccc4)cnn23)cc1	1.1%	-0.4%	0.0%	0.7%	-91.7*
CC(c1ccccc1)N(CCC(c1ccccc1)C1CCOC(C)(C)C1)C(=O)c1ccco1 (stereo unspecified)	11.7µM*	-5.5%	-4.9%	-2.6%	-100.6*
COc1ccc(/C=C/C(=O)NC(=S)Nc2ccc(C(=O)O)cc2)cc1	-3.3%	-34.4%	?	0.7%	-11.9
Cc1ccc(C)c(OCC(O)CN2CCC(Cc3ccccc3)CC2)c1 (stereo unspecified)	7.38µM*	-3.7%	?	-28.0%	-111.5*
CCCC(=O)Nc1ccc(S(=O)(=O)N2CCC(c3nc4ccccc4[nH]3)CC2)cc1	13.1µM*	0.4%	5.22µM*	.	-2.5
COC(=O)C1=C(c2cccc(OCc3ccccc3)c2)C[C@@H]2CC[C@H]1N2C(=O)NCc1ccc([N+](=O)[O-])cc1	11.7µM*	-0.6%	?	.	-10.8
CC1(C)CCCN(C(=O)c2ccc3c(c2NCCO)C(=O)c2ccccc2C3=O)C1	13.1µM*	-0.4%	?	-8.0%	?
CCN(CC)c1ccc(C(=O)Nn2cnc3ccccc3c2=O)cc1	16.8%	0.6%	-3.7%	2.2%	-23.1
O=C(/C=C/c1ccc(Br)o1)Nc1nnc(C2CC2)s1	24.4%	11.2µM*	?	-3.3%	.
CCOP(=O)(OCC)c1nc(-c2ccccc2Cl)oc1N1CCOCC1	-22.7%	-10.0%	?	4.0%	-2.8
COc1ccc(N2CCN(C(=O)CSc3nnc4c(C)cc5c(C)cc(C)cc5n34)CC2)cc1	2.94µM*	-12.0%	-4.2%	-6.3%	-13.2
CCOc1ccc(/C=N/NC(=O)c2cc3c(OC)cc(OC)cc3[nH]2)cc1OC	1.65µM*	9.3%	0.928µM*	5.7%	-3.8
Cn1c(N)c(C(=O)CSc2nc3ccccc3c(=O)n2CCCN2CCOCC2)c(=O)n(C)c1=O	-6.6%	-1.9%	8.4%	7.2%	-0.7
Cc1ccc(C2=NCCn3nc4cc(C(F)(F)F)ccc4c32)cc1	?	-32.7%	37.7%	.	37.4
CCN(CC)S(=O)(=O)c1nnc(NC(=O)c2ccco2)s1	-3.2%	-35.3%	?	5.5%	5.2
CCC(=O)Nc1ccc(S(=O)(=O)N2CCC(c3nc4ccccc4[nH]3)CC2)cc1	?	-4.5%	?	.	-0.2
COc1cccc(NC(=O)c2ccc3[nH]c(C)cc(=O)c3c2)c1	.	2.9%	.	.	-0.1
CC(C)(C)c1ccc(C(=O)NCC(=O)OCC(=O)N2CCCC2)cc1	1.1%	6.4%	44.9%	.	-10.4
